# Measurements: PubChem BioAssay (NCI)
# Compounds without any hit were thinned out: in the full panel of roughly 79,000, 15% have a hit. Values without a mark were called inactive. The source made the active and inactive calls. No stated cut-off is given here; in the data, active means growth inhibition above about 70%; inactive means the rest.
# Experiments:
# [1] = NCI Yeast Anticancer Drug Screen. Data for the wt1 strain (AID 149);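 further: 0% = growth of vehicle-treated wt1 cultures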; conditions: S. cerevisiae wt1 strain (SPY 50644) growth inhibition, hits give high values
# Method in brief: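 Using yeast strain wt1, compound-induced growth inhibition was determined against vehicle-treated cultures.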
# [2] = NCI Yeast Anticancer Drug Screen. Data for the rad50EPP+ strain (AID 151);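 further: 0% = growth of vehicle-treated control cultures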; conditions: S. cerevisiae rad50 mutant strain, hits give high values
# Method in brief: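 rad50EPP+ yeast treated with test compounds. Readout: growth vs vehicle control.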
# [3] = NCI Yeast Anticancer Drug Screen. Data for the mgt1 strain (AID 153); conditions: S. cerevisiae mgt1 mutant growth inhibition, hits give high values
# Method in brief: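 Growth inhibition relative to vehicle controls was scored for the mgt1 yeast strain after compound exposure.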
# [4] = NCI Yeast Anticancer Drug Screen. Data for the rad50 strain (AID 155);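 further: 0% = growth of vehicle-only cultures of the same strain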; conditions: S. cerevisiae rad50 strain growth inhibition, hits give high values
# Method in brief: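 Relative growth inhibition (compound vs vehicle) was measured in yeast with a defined repair-gene alteration.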
# [5] = NCI Yeast Anticancer Drug Screen. Data for the mec2-1 strain (AID 157); conditions: S. cerevisiae mec2-1 strain, hits give high values
# Method in brief: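 Growth inhibition is read against vehicle-treated controls after compound exposure of the mec2-1 yeast strain, which is defective in DNA damage repair or cell cycle control.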
# [6] = NCI Yeast Anticancer Drug Screen. Data for the rad14 strain (AID 159);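 further: 0% = growth of vehicle-treated control cultures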; conditions: S. cerevisiae rad14 strain growth inhibition, hits give high values
# Method in brief: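 Screen for anticancer potential: a yeast strain altered in DNA damage repair is grown with compound, and reduced growth is quantified against vehicle controls.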
# [7] = NCI Yeast Anticancer Drug Screen. Data for the sgs1 mgt1 strain (AID 161);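 further: 0% = growth of cultures given vehicle only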; conditions: S. cerevisiae sgs1 mgt1 strain, hits give high values
# Method in brief: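 Percent growth inhibition was derived by comparing compound-exposed mutant yeast with vehicle-exposed cultures. The strain carries alterations in DNA damage repair.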
# [8] = NCI Yeast Anticancer Drug Screen. Data for the CLN2oe strain (AID 163);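 further: 0% = growth of vehicle-only control cultures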; conditions: S. cerevisiae CLN2oe strain, hits give high values
# Method in brief: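 Compound-treated yeast; growth vs vehicle ctrl = % inhibition. Genetically altered strain (cell-cycle control).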
# [9] = NCI Yeast Anticancer Drug Screen. Data for the cln2 rad14 strain (AID 165);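 further: 0% = growth equal to vehicle treated cultures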; conditions: S. cerevisiae cln2 rad14 strain, hits give high values
# Method in brief: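 Growth inhibition, relative to vehicle-treated controls, is the read-out. The test organism is a yeast strain with defined genetic alterations, cln2 rad14.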
# [10] = NCI Yeast Anticancer Drug Screen. Data for the bub3 strain (AID 167); conditions: S. cerevisiae bub3 mutant strain, hits give high values
# Method in brief: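 Screening used yeast with an engineered genetic alteration affecting cell cycle control. Compound-exposed cultures were compared with vehicle cultures, and reduced growth was taken as inhibition.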
# [11] = NCI Yeast Anticancer Drug Screen. Data for the wt2 strain (AID 169);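 further: 0% = growth of vehicle-treated yeast cultures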; conditions: S. cerevisiae wt2 strain growth inhibition, hits give high values
# Method in brief: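 Compound exposure of yeast; growth compared with vehicle controls; inhibition reported.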
# [12] = NCI Yeast Anticancer Drug Screen. Data for the mlh1 strain (AID 171);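 further: 0% = growth of vehicle-treated control cultures of the same strain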; conditions: S. cerevisiae mlh1 strain growth inhibition, hits give high values
# Method in brief: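 Compounds are applied to a genetically altered yeast strain, and its growth is compared with that of vehicle-treated cultures to give percent inhibition.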
# [13] = NCI Yeast Anticancer Drug Screen. Data for the sgs1 strain (AID 173);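 further: 0% = growth of vehicle-only control cultures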; conditions: S. cerevisiae sgs1 mutant, hits give high values
# Method in brief: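 Compounds applied to genetically altered yeast; growth compared with vehicle-treated cultures to give % inhibition.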
# [14] = NCI Yeast Anticancer Drug Screen. Data for the mlh1 rad18 strain (AID 175); conditions: S. cerevisiae mlh1 rad18 strain growth inhibition, hits give high values
# Method in brief: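 Cells of a genetically altered yeast strain, deficient in DNA damage repair, were treated with compound. Their growth was then compared with that of vehicle-treated cultures to give inhibition.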
# [15] = NCI Yeast Anticancer Drug Screen. Data for the rad18 strain (AID 177); conditions: S. cerevisiae rad18 mutant growth inhibition, hits give high values
# Method in brief: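 Compounds are applied to a repair-deficient yeast strain, and growth is compared with that of vehicle-treated cultures to give percent inhibition.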
# [16] = NCI Yeast Anticancer Drug Screen. Data for the rad52 strain (AID 147);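 further: 0% = growth of vehicle-treated control cultures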; conditions: S. cerevisiae rad52 mutant growth inhibition, hits give high values
# Method in brief: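 DNA repair-defective yeast; compound exposure; growth scored against vehicle controls.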
# [17] = at 5.0 µM (retest, dose inferred, filed as 0.5)
# [18] = at 50.0 µM (retest, dose inferred, filed as 5.0)
compound,measurement,setting,value
Cc1cccc2c(Cl)c3cccc(C)c3nc12,growth inhibition,[1]; at 1.2 µM,-2%
same,growth inhibition,[1]; at 3.7 µM,-3%
same,growth inhibition,[1]; at 11.0 µM,-1%
same,growth inhibition,[1]; at 33.0 µM,-1%
same,growth inhibition,[1]; at 100.0 µM,2%
same,growth inhibition,[2]; at 1.2 µM,2%
same,growth inhibition,[2]; at 3.7 µM,5%
same,growth inhibition,[2]; at 11.0 µM,26%
same,growth inhibition,[2]; at 33.0 µM,64%
same,growth inhibition,[2]; at 100.0 µM,61%
same,growth inhibition,[3]; at 1.2 µM,-4%
same,growth inhibition,[3]; at 3.7 µM,1%
same,growth inhibition,[3]; at 11.0 µM,-7%
same,growth inhibition,[3]; at 33.0 µM,0%
same,growth inhibition,[3]; at 100.0 µM,-10%
same,growth inhibition,[4]; at 1.2 µM,1%
same,growth inhibition,[4]; at 3.7 µM,10%
same,growth inhibition,[4]; [17],13%
same,growth inhibition,[4]; at 11.0 µM,21%
same,growth inhibition,[4]; at 33.0 µM,44%
same,growth inhibition,[4]; [18],75% (active)
same,growth inhibition,[4]; at 50.0 µM,75% (active)
same,growth inhibition,[4]; at 100.0 µM,62%
same,growth inhibition,[5]; at 1.2 µM,-10%
same,growth inhibition,[5]; at 3.7 µM,-13%
same,growth inhibition,[5]; [17],7%
same,growth inhibition,[5]; at 11.0 µM,-10%
same,growth inhibition,[5]; at 33.0 µM,1%
same,growth inhibition,[5]; [18],25%
same,growth inhibition,[5]; at 50.0 µM,-15.9%
same,growth inhibition,[5]; at 100.0 µM,6%
same,growth inhibition,[6]; at 1.2 µM,-2%
same,growth inhibition,[6]; at 3.7 µM,11%
same,growth inhibition,[6]; at 11.0 µM,4%
same,growth inhibition,[6]; at 33.0 µM,13%
same,growth inhibition,[6]; at 100.0 µM,12%
same,growth inhibition,[7]; [17],-6%
same,growth inhibition,[7]; [18],58%
same,growth inhibition,[7]; at 50.0 µM,-15.8%
same,growth inhibition,[8]; at 1.2 µM,-5%
same,growth inhibition,[8]; at 3.7 µM,-5%
same,growth inhibition,[8]; at 11.0 µM,-7%
same,growth inhibition,[8]; at 33.0 µM,-7%
same,growth inhibition,[8]; at 100.0 µM,-3%
same,growth inhibition,[9]; [17],-33%
same,growth inhibition,[9]; [18],10%
same,growth inhibition,[9]; at 50.0 µM,1.65%
same,growth inhibition,[10]; at 1.2 µM,-8%
same,growth inhibition,[10]; at 3.7 µM,6%
same,growth inhibition,[10]; [17],0%
same,growth inhibition,[10]; at 11.0 µM,2%
same,growth inhibition,[10]; at 33.0 µM,1%
same,growth inhibition,[10]; [18],18%
same,growth inhibition,[10]; at 50.0 µM,-28.9%
same,growth inhibition,[10]; at 100.0 µM,-17%
same,growth inhibition,[11]; at 1.2 µM,-4%
same,growth inhibition,[11]; at 3.7 µM,-3%
same,growth inhibition,[11]; at 11.0 µM,-2%
same,growth inhibition,[11]; at 33.0 µM,3%
same,growth inhibition,[11]; at 100.0 µM,5%
same,growth inhibition,[12]; at 1.2 µM,-3%
same,growth inhibition,[12]; at 3.7 µM,-2%
same,growth inhibition,[12]; at 11.0 µM,3%
same,growth inhibition,[12]; at 33.0 µM,12%
same,growth inhibition,[12]; at 100.0 µM,12%
same,growth inhibition,[13]; at 1.2 µM,-3%
same,growth inhibition,[13]; at 3.7 µM,-5%
same,growth inhibition,[13]; at 11.0 µM,-4%
same,growth inhibition,[13]; at 33.0 µM,2%
same,growth inhibition,[13]; at 100.0 µM,2%
same,growth inhibition,[14]; [17],-16%
same,growth inhibition,[14]; [18],49%
same,growth inhibition,[14]; at 50.0 µM,10.1%
same,growth inhibition,[15]; at 1.2 µM,-3%
same,growth inhibition,[15]; at 3.7 µM,-3%
same,growth inhibition,[15]; at 11.0 µM,-1%
same,growth inhibition,[15]; at 33.0 µM,6%
same,growth inhibition,[15]; at 100.0 µM,14%
CCN(CC)CCC(=O)Nc1ccc2sc3ccccc3c(=O)c2n1,growth inhibition,[16]; at 1.2 µM,33%
same,growth inhibition,[16]; at 3.7 µM,70% (active)
same,growth inhibition,[16]; at 11.0 µM,92% (active)
same,growth inhibition,[16]; at 33.0 µM,95% (active)
same,growth inhibition,[16]; at 100.0 µM,94% (active)
same,growth inhibition,[2]; at 1.2 µM,25%
same,growth inhibition,[2]; at 3.7 µM,66%
same,growth inhibition,[2]; at 11.0 µM,89% (active)
same,growth inhibition,[2]; at 33.0 µM,94% (active)
same,growth inhibition,[2]; at 100.0 µM,94% (active)
same,growth inhibition,[3]; at 1.2 µM,-1%
same,growth inhibition,[3]; at 3.7 µM,-4%
same,growth inhibition,[3]; at 11.0 µM,5%
same,growth inhibition,[3]; at 33.0 µM,4%
same,growth inhibition,[3]; at 100.0 µM,3%
same,growth inhibition,[4]; at 1.2 µM,21%
same,growth inhibition,[4]; at 3.7 µM,53%
same,growth inhibition,[4]; [17],6%
same,growth inhibition,[4]; at 11.0 µM,85% (active)
same,growth inhibition,[4]; at 33.0 µM,93% (active)
same,growth inhibition,[4]; [18],90% (active)
same,growth inhibition,[4]; at 50.0 µM,70%
same,growth inhibition,[4]; at 100.0 µM,91% (active)
same,growth inhibition,[5]; at 1.2 µM,1%
same,growth inhibition,[5]; at 3.7 µM,3%
same,growth inhibition,[5]; [17],4%
same,growth inhibition,[5]; at 11.0 µM,13%
same,growth inhibition,[5]; at 33.0 µM,24%
same,growth inhibition,[5]; [18],-1%
same,growth inhibition,[5]; at 50.0 µM,-14.1%
same,growth inhibition,[5]; at 100.0 µM,20%
same,growth inhibition,[6]; at 1.2 µM,-1%
same,growth inhibition,[6]; at 3.7 µM,5%
same,growth inhibition,[6]; at 11.0 µM,25%
same,growth inhibition,[6]; at 33.0 µM,34%
same,growth inhibition,[6]; at 100.0 µM,25%
same,growth inhibition,[7]; [17],-22%
same,growth inhibition,[7]; [18],-2%
same,growth inhibition,[7]; at 50.0 µM,31.8%
same,growth inhibition,[9]; [17],21%
same,growth inhibition,[9]; [18],11%
same,growth inhibition,[9]; at 50.0 µM,21.4%
same,growth inhibition,[10]; at 1.2 µM,-3%
same,growth inhibition,[10]; at 3.7 µM,4%
same,growth inhibition,[10]; [17],-20%
same,growth inhibition,[10]; at 11.0 µM,-3%
same,growth inhibition,[10]; at 33.0 µM,-2%
same,growth inhibition,[10]; [18],-2%
same,growth inhibition,[10]; at 50.0 µM,14.3%
same,growth inhibition,[10]; at 100.0 µM,-5%
same,growth inhibition,[11]; at 1.2 µM,-2%
same,growth inhibition,[11]; at 3.7 µM,-3%
same,growth inhibition,[11]; at 11.0 µM,2%
same,growth inhibition,[11]; at 33.0 µM,16%
same,growth inhibition,[11]; at 100.0 µM,12%
same,growth inhibition,[12]; at 1.2 µM,-2%
same,growth inhibition,[12]; at 3.7 µM,-8%
same,growth inhibition,[12]; at 11.0 µM,1%
same,growth inhibition,[12]; at 33.0 µM,12%
same,growth inhibition,[12]; at 100.0 µM,7%
same,growth inhibition,[13]; at 1.2 µM,-25%
same,growth inhibition,[13]; at 3.7 µM,3%
same,growth inhibition,[13]; at 11.0 µM,15%
same,growth inhibition,[13]; at 33.0 µM,39%
same,growth inhibition,[13]; at 100.0 µM,26%
same,growth inhibition,[14]; [17],-6%
same,growth inhibition,[14]; [18],1%
same,growth inhibition,[14]; at 50.0 µM,25.8%
same,growth inhibition,[15]; at 1.2 µM,-5%
same,growth inhibition,[15]; at 3.7 µM,-4%
same,growth inhibition,[15]; at 11.0 µM,-1%
same,growth inhibition,[15]; at 33.0 µM,-1%
same,growth inhibition,[15]; at 100.0 µM,9%
